From the supplement of paper PMC9446081
Out of some 39,000 compounds screened, about 220 (0.56%) showed activity. The list comes from a sample in which actives are over-represented; it also holds similar structures and randomly drawn compounds. Unmarked numbers belong to inactive results.

Test system: Escherichia coli K-12 BW25113
Assay: relative growth (OD600 normalised to plate interquartile mean) (fraction); higher = less growth inhibition, active = 0.2 or less
Details: 50 µM; LB; incubation time: overnight (16-24 h)
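Further: Wild-type cells incubated without shaking, value is the mean of two biological replicates.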

Q: How did the relative growth turn out when `Cc1noc(C)c1NC(=O)Nc1ccc2c(c1)C(=O)N([C@@H](C)CO)C[C@@H](C)[C@H](CN(C)C(=O)Nc1ccc(C(F)(F)F)cc1)OCCCC[C@H](C)O2` was run?
A: 1.02

Q: With `C[C@H]1CCCCO[C@@H](CN(C)S(=O)(=O)c2ccc(Cl)cc2)[C@@H](C)CN([C@@H](C)CO)C(=O)c2cc(NC(=O)NC3CCCCC3)ccc2O1` as the molecule, how does the relative growth read?
A: 1

Q: For `CC(CCC(=O)O)C1CCC2C3C(O)CC4CC(O)CCC4(C)C3CCC12C` (centres undefined), which relative growth is on record?
A: 1.01

Q: With `Oc1ccccc1/N=C/c1ccncc1` as the molecule, how does the relative growth read?
A: 0.953

Q: How did the relative growth turn out when `Nc1ncccc1O` was run?
A: 1.03

Q: For `C[C@H](CO)N1C[C@H](C)[C@H](CN(C)Cc2ccc(-c3ccccc3)cc2)Oc2c(NC(=O)c3nc4ccccc4s3)cccc2C1=O`, which relative growth is on record?
A: 1.01

Q: Which relative growth does the source give for `CCOC(=O)/C(=N/O)c1csc(N)n1` here?
A: 0.997

Q: `NC(=O)[C@@H]1CC[C@@H]2CN1C(=O)N2OS(=O)(=O)O` was tested. Which relative growth did it give?
A: 0.19 (active)

Q: `C[C@@H]1CN([C@@H](C)CO)C(=O)c2cc(NC(=O)C3CCCCC3)ccc2O[C@@H]1CN(C)C(=O)Nc1cccc2ccccc12` was tested. Which relative growth did it give?
A: 1.01

Q: `Cn1nnnc1SCC1=C(C(=O)[O-])N2C(=O)C(NC(=O)C(O)c3ccccc3)C2SC1.[Na+]` (centres undefined) was tested. Which relative growth did it give?
A: 0.0463 (active)

Q: For `CC(C)CCCC(=O)N[C@@H](CCNCS(=O)(=O)O)C(=O)N[C@H](C(=O)N[C@@H](CCNCS(=O)(=O)O)C(=O)N[C@H]1CCNC(=O)[C@H]([C@@H](C)O)NC(=O)[C@H](CCNCS(=O)(=O)O)NC(=O)[C@H](CCNCS(=O)(=O)O)NC(=O)[C@H](CC(C)C)NC(=O)[C@H](CC(C)C)NC(=O)[C@H](CCNCS(=O)(=O)O)NC1=O)[C@@H](C)O`, which relative growth is on record?
A: 0.0299 (active)

Q: Which relative growth does the source give for `Cc1ccc(S(=O)(=O)Nc2ccc3c(c2)C(=O)N([C@@H](C)CO)C[C@H](C)[C@H](CN(C)S(C)(=O)=O)OCCCC[C@@H](C)O3)cc1` here?
A: 1

Q: `C[C@H](CO)N1C[C@H](C)[C@@H](CN(C)Cc2ccc3c(c2)OCO3)Oc2ccc(NC(=O)CCCN(C)C)cc2CC1=O` was tested. Which relative growth did it give?
A: 0.975

Q: For `CC(=O)N[C@H]1CC[C@@H](CCNC(=O)C2CC2)O[C@H]1CO`, which relative growth is on record?
A: 0.943

Q: `Cc1ccc(S(=O)(=O)N(C)C[C@H]2Oc3c(NS(=O)(=O)c4cn(C)cn4)cccc3C(=O)N([C@@H](C)CO)C[C@@H]2C)cc1` was tested. Which relative growth did it give?
A: 0.959

Q: `CO/N=C(\C(=O)N[C@@H]1C(=O)N2C(C(=O)O)=C(C)CS[C@H]12)c1csc(N)n1` was tested. Which relative growth did it give?
A: 0.0368 (active)

Q: Which relative growth does the source give for `CO[C@H]1C[C@@H]2CC[C@@H](C)[C@@](O)(O2)C(=O)C(=O)N2CCCC[C@H]2C(=O)O[C@H]([C@H](C)C[C@@H]2CC[C@@H](OP(C)(C)=O)[C@H](OC)C2)CC(=O)[C@H](C)/C=C(\C)[C@@H](O)[C@@H](OC)C(=O)[C@H](C)C[C@H](C)/C=C/C=C\C=C\1C` here?
A: 0.837

Q: Which relative growth does the source give for `O=P(O)(O)CN(CCN(CP(=O)(O)O)CP(=O)(O)O)CP(=O)(O)O` here?
A: 0.926

Q: For `Nc1nnc(-c2ccc([N+](=O)[O-])o2)o1`, which relative growth is on record?
A: 0.258

Q: How did the relative growth turn out when `C[C@@H]1CN([C@H](C)CO)C(=O)c2cc(NC(=O)NC3CCCCC3)ccc2O[C@@H](C)CCCCO[C@@H]1CN(C)Cc1ccncc1` was run?
A: 0.996

Q: With `CC[C@H]1OC(=O)[C@H](C)[C@@H](O[C@H]2C[C@@](C)(OC)[C@@H](O)[C@H](C)O2)[C@H](C)[C@@H](O[C@@H]2O[C@H](C)C[C@H](N(C)C)[C@H]2O)[C@](C)(OC)C[C@@H](C)C(=O)[C@H](C)[C@@H](O)[C@]1(C)O` as the molecule, how does the relative growth read?
A: 0.0351 (active)

Q: `Cc1noc(C)c1NC(=O)N(C)C[C@@H]1Oc2c(NC(=O)c3ccncc3)cccc2C(=O)N([C@H](C)CO)C[C@@H]1C` was tested. Which relative growth did it give?
A: 1

Q: `CCCC#Cc1ccc2c(c1)O[C@@H](CN(C)C(=O)c1cnccn1)[C@@H](C)CN([C@H](C)CO)S2(=O)=O` was tested. Which relative growth did it give?
A: 0.971

Q: How did the relative growth turn out when `COc1ccc(CNC(=O)C[C@@H]2CC[C@H]3[C@@H](COc4ccc(NC(=O)C5CC5)cc4C(=O)N3C)O2)cc1` was run?
A: 1.03

Q: Which relative growth does the source give for `Cc1ccc(S(=O)(=O)N(C)C[C@@H]2Oc3c(NC(=O)Nc4cccc5ccccc45)cccc3C(=O)N([C@H](C)CO)C[C@@H]2C)cc1` here?
A: 1

Q: Which relative growth does the source give for `CC(=O)NC[C@H]1CN(c2ccc(N3CCN(C(=O)CO)CC3)c(F)c2)C(=O)O1` here?
A: 0.38

Q: How did the relative growth turn out when `CN(C)C(=O)C[C@@H]1CC[C@@H]2[C@H](COC[C@H](O)CN2S(=O)(=O)c2ccccc2)O1` was run?
A: 1.02

Q: How did the relative growth turn out when `COc1cccc(OCc2ccc(Cn3nc(NC(=O)NCc4ccccc4OC)c4ccccc43)cc2)c1` was run?
A: 1.03

Q: For `CO[C@H]1C[C@H](O[C@H]2[C@H](C)[C@@H](O[C@H]3O[C@H](C)C[C@H](N(C)C)[C@H]3O)[C@@H](C)C[C@]3(CO3)C(=O)[C@H](C)[C@@H](O)[C@@H](C)[C@@H](C)OC(=O)[C@@H]2C)O[C@@H](C)[C@@H]1O`, which relative growth is on record?
A: 0.954

Q: How did the relative growth turn out when `CC(C)(ON=C(C(=O)NC1C(=O)N2C(C(=O)[O-])=C(C[n+]3ccccc3)CSC12)c1csc(N)n1)C(=O)O` (centres undefined) was run?
A: 0.0511 (active)

Q: Which relative growth does the source give for `Oc1c(I)cc(I)c2cccnc12` here?
A: 1.04

Q: With `CCC1OC(=O)C(C)C(OC2CC(C)(OC)C(O)C(C)O2)C(C)C(OC2OC(C)CC(N(C)C)C2O)C(C)(O)CC(C)CN(C)C(C)C(O)C1(C)O` (centres undefined) as the molecule, how does the relative growth read?
A: 0.0435 (active)

Q: With `C[C@@H]1CN([C@H](C)CO)C(=O)Cc2cc(NC(=O)CCCCCC(=O)Nc3ccccc3N)ccc2O[C@H]1CN(C)C(=O)Nc1cccc2ccccc12` as the molecule, how does the relative growth read?
A: 0.963

Q: `CC(C)NC(=O)Nc1cccc2c1O[C@H](CN(C)Cc1ccc(-c3ccccc3)cc1)[C@@H](C)CN([C@@H](C)CO)C2=O` was tested. Which relative growth did it give?
A: 0.997

Q: For `C[C@@H]1CN([C@@H](C)CO)C(=O)c2cc(-c3cccc(C(=O)N(C)C)c3)cnc2O[C@H]1CN(C)S(=O)(=O)c1ccccc1`, which relative growth is on record?
A: 1.01

Q: With `Cc1ccc(S(=O)(=O)N2C[C@@H](O)COC[C@H]3O[C@H](CC(=O)N[C@H]4CCN(Cc5ccccc5)C4)CC[C@@H]32)cc1` as the molecule, how does the relative growth read?
A: 1.01

Q: With `COc1ccc(S(=O)(=O)N(C)C[C@@H]2Oc3ncc(C#Cc4ccc(F)cc4)cc3C(=O)N([C@H](C)CO)C[C@@H]2C)cc1` as the molecule, how does the relative growth read?
A: 1.05

Q: How did the relative growth turn out when `CN[C@@H]1[C@H](O[C@H]2[C@H](O[C@H]3[C@H](O)[C@@H](O)[C@H](NC(=N)N)[C@@H](O)[C@@H]3NC(=N)N)O[C@@H](C)[C@]2(O)C=O)O[C@@H](CO)[C@H](O)[C@H]1O` was run?
A: 0.888

Q: How did the relative growth turn out when `CC(C)NC(=O)N[C@@H]1CC[C@@H](CCN)O[C@H]1CO` was run?
A: 0.989
